Bioassay records (PubChem)
Not all results are given here.
CYP2C19 activ – human CYP2C19 activators, primary screen, biochemical, luminescence. Cytochrome P450 2C19 (Homo sapiens), P33261. recombinant CYP2C19, luciferin-H EGE luminescence; active compounds read high; 0 = fully inhibited enzyme, 1 = untreated enzyme. activation factor at 5 µM. 96,000 tested, under 10 active;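 active means activation factor of at least 2 at 5 µM in the primary screen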;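 further: 0 = wells with 2.5 mM tranylcypromine and 1 = vehicle-only wells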
Target sequence (P33261 whole entry, looked up): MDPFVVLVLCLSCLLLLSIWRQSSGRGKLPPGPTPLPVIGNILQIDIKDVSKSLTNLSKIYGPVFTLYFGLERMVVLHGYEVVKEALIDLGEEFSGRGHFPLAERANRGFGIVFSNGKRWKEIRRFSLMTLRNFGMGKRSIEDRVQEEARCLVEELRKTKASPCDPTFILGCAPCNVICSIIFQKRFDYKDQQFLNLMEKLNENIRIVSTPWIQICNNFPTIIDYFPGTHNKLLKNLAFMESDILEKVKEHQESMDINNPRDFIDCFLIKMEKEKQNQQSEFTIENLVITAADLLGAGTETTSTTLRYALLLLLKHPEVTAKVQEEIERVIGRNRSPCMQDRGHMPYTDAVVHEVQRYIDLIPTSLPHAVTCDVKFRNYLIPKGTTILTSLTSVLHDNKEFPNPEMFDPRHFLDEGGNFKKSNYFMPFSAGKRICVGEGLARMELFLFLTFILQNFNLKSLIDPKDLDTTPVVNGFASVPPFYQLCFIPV
CYP2C9 inh – blockers of cytochrome P450 2C9 activity – biochemical, luminescence, ADME assay, primary screen. P11712. CYP2C9 Supersomes, luciferin-H conversion. 96,000 compounds, 20% hits. inhibition, % at 5 µM;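 active means blocking of liver enzyme CYP2C9 beyond about 50% at 5 µM, limit read from the data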
CYP2C19 inhib – blockers of cytochrome P450 2C19 activity – biochemical, luminescence, ADME assay, primary screen. inhibition, % at 5 µM. AID 778, 2007. P33261. CYP2C19 Supersomes, luciferin-H EGE luminescence, 30 min. 96,000 compounds, 21% hits;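 active means CYP2C19 inhibition above a set limit at 5 µM in the primary screen, cut at about 50% in these data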;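 further: plate controls were negative control wells for no effect and 2.5 mM tranylcypromine positive control for full effect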
PostGolgi ctrl – growth inhibition of yeast control strain, primary screen, counter-screen for post-Golgi transport modulator project | efflux-deficient yeast background strain, growth absorbance A615, 16 h | inhibition, % at 10 µM | 98,000 compounds, 5% hits
PostGolgi yeast – phenotypic screen on post-Golgi transport, primary screen. post-Golgi transport phenotypic cell assay. inhibition, % at 10 µM. 98,000 compounds, 0.9% hits. AID 739, 2007;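 further: yeast cells grown in 1536-well plates; yeast grown about 18 h at 30C before absorbance read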
CYP2C9 act – human CYP2C9 activators, primary screen, biochemical, luminescence | activation factor at 5 µM | recombinant CYP2C9, luciferin-H conversion; active compounds read high; factor 1 = untreated enzyme, 0 = blocked | Cytochrome P450 2C9 (Homo sapiens), P11712 | 96,000 compounds, 1.4% hits;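 active means activation factor of 2 or more for CYP2C9 at a 5 µM dose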;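 further: 0 = sulfaphenazole-blocked wells and 1 = vehicle-only wells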
* = called active by the depositor. Unless noted, no stated cut-off is given here; in the data, active means inhibition above about 30%; inactive means the rest.

What do the screens show for `COc1cc2[nH]c(=O)n(Cc3ccccc3Cl)c(=O)c2cc1OC`?
CYP2C19 activ: 0.8; CYP2C9 inh: 28.2; CYP2C19 inhib: 16.3; PostGolgi ctrl: 4.4; PostGolgi yeast: 3.6; CYP2C9 act: 0.7

How did CCC1SC2=NC(C)=C(C(=O)OCC(C)C)C(/C=C/c3ccccc3OC)N2C1=O (stereo unspecified) do in these assays?
CYP2C19 activ: 0.6; CYP2C9 inh: 78.0*; CYP2C19 inhib: 37.7; PostGolgi ctrl: 8.9; PostGolgi yeast: -0.8; CYP2C9 act: 0.2

Results for Cc1ccc(S(=O)(=O)Oc2ccc(/C=C3\N=C(c4cccc(C)c4)OC3=O)cc2)cc1 ?
CYP2C19 activ: 1; CYP2C9 inh: 26.0; CYP2C19 inhib: 4.0; PostGolgi ctrl: -2.2; PostGolgi yeast: 1.6; CYP2C9 act: 0.7

What do the screens show for `O=C1c2ccccc2C(=O)N1CCCCCc1nc(-c2ccccc2)no1`?
CYP2C19 activ: 0.9; CYP2C9 inh: 40.5; CYP2C19 inhib: 5.6; PostGolgi ctrl: 49.0*; PostGolgi yeast: 8.4; CYP2C9 act: 0.6

How did c1ccc(CCn2nnnc2C(c2cccnc2)N2CCN(c3ccccc3)CC2)cc1 (stereo unspecified) do in these assays?
CYP2C19 activ: 0.2; CYP2C9 inh: 72.7*; CYP2C19 inhib: 80.7*; PostGolgi ctrl: 43.0*; PostGolgi yeast: 61.5*; CYP2C9 act: 0.3

What do the screens show for `CCc1cc(=O)oc2cc(C)cc(O)c12`?
CYP2C19 activ: 0.8; CYP2C9 inh: -166.3; CYP2C19 inhib: 21.0; PostGolgi ctrl: 17.9; PostGolgi yeast: -7.4; CYP2C9 act: 2.7*

What do the screens show for `O=C(CN1CCN(CCC(=O)Nc2ccccc2F)CC1)Nc1ccc(Cl)cc1`?
CYP2C19 activ: 0.8; CYP2C9 inh: 45.5; CYP2C19 inhib: 23.1; PostGolgi ctrl: 3.5; PostGolgi yeast: -3.6; CYP2C9 act: 0.5

Results for COc1cc(OC)c(NC(=O)CCNC(=O)Cn2cnc3ccccc3c2=O)cc1Cl ?
CYP2C19 activ: 1.1; CYP2C9 inh: 30.1; CYP2C19 inhib: -12.6; PostGolgi ctrl: 14.7; PostGolgi yeast: 9.7; CYP2C9 act: 0.7

How did CCC(C)NC(=O)C1CN(S(=O)(=O)c2ccccc2)CCN1S(=O)(=O)c1ccccc1 (stereo unspecified) do in these assays?
CYP2C19 activ: 0.3; CYP2C9 inh: 22.8; CYP2C19 inhib: 66.3*; PostGolgi ctrl: -1.0; PostGolgi yeast: -5.2; CYP2C9 act: 0.8

How did CCOC(=O)c1cnn(-c2ccccc2)c1NC(=O)CSc1nnc(-c2cccs2)n1CC do in these assays?
CYP2C19 activ: 0.9; CYP2C9 inh: -8.3; CYP2C19 inhib: 7.9; PostGolgi ctrl: 6.2; PostGolgi yeast: 1.4; CYP2C9 act: 1.1

How did CC(=O)Cc1nsc(NC(=O)c2cc(-c3cccc(C(F)(F)F)c3)oc2C)n1 do in these assays?
CYP2C19 activ: 1; CYP2C9 inh: 20.8; CYP2C19 inhib: -3.0; PostGolgi ctrl: 9.1; PostGolgi yeast: -3.7; CYP2C9 act: 0.8

Results for CC(=O)C1=C(C)NC(SCC(N)=O)=C(C#N)C1c1cccnc1 (stereo unspecified) ?
CYP2C19 activ: 1; CYP2C9 inh: 3.5; CYP2C19 inhib: 3.8; PostGolgi ctrl: 8.7; PostGolgi yeast: 3.3; CYP2C9 act: 1

How did CCOC(=O)C1CN(S(=O)(=O)c2ccc(C)cc2)C1 do in these assays?
CYP2C19 activ: 0.8; CYP2C9 inh: -3.2; CYP2C19 inhib: 24.2; PostGolgi ctrl: -10.3; PostGolgi yeast: -1.6; CYP2C9 act: 1

Results for O=C(NCc1ccco1)NCC(F)(F)F ?
CYP2C19 activ: 0.9; CYP2C9 inh: -8.8; CYP2C19 inhib: 8.1; PostGolgi ctrl: 7.1; PostGolgi yeast: -16.2; CYP2C9 act: 1.1

Results for C=CCn1c(SCC(=O)NCc2ccc3c(c2)OCO3)nc2scc(-c3ccc(F)cc3)c2c1=O ?
CYP2C19 activ: 1.1; CYP2C9 inh: 0.3; CYP2C19 inhib: -12.5; PostGolgi ctrl: 8.8; PostGolgi yeast: 2.9; CYP2C9 act: 1

What do the screens show for `COc1ccc(Br)cc1C(=O)Nc1ccccc1-c1ccccc1`?
CYP2C19 activ: 0.7; CYP2C9 inh: 16.9; CYP2C19 inhib: 31.3; PostGolgi ctrl: 26.2; PostGolgi yeast: -6.3; CYP2C9 act: 0.8

Results for COCC(=O)Nc1cccc2ccccc12 ?
CYP2C19 activ: 1; CYP2C9 inh: -18.6; CYP2C19 inhib: -3.4; PostGolgi ctrl: 6.0; PostGolgi yeast: 3.9; CYP2C9 act: 1.2

Results for COc1cccc(-n2c(C)nc3c(cnn3-c3ccc(Cl)cc3)c2=O)c1 ?
CYP2C19 activ: 1.1; CYP2C9 inh: 4.9; CYP2C19 inhib: -6.1; PostGolgi ctrl: 11.0; PostGolgi yeast: 13.8; CYP2C9 act: 1

How did Cc1cc(N2CCN(c3ccccc3)CC2)nc(-c2ccccc2O)n1 do in these assays?
CYP2C19 activ: 1; CYP2C9 inh: 6.8; CYP2C19 inhib: 4.1; PostGolgi ctrl: 77.2*; PostGolgi yeast: 81.9*; CYP2C9 act: 0.9

Results for COc1ccc(CC(C(=O)Nc2cccc(F)c2)c2nn[nH]n2)c(OC)c1 (stereo unspecified) ?
CYP2C19 activ: 0.7; CYP2C9 inh: 32.1; CYP2C19 inhib: 29.0; PostGolgi ctrl: 15.8; PostGolgi yeast: -1.8; CYP2C9 act: 0.7

Results for COc1ccc(N=C2S/C(=C\c3ccc(N4CCOCC4)o3)C(=O)N2CCc2c[nH]c3ccccc23)cc1 ?
CYP2C19 activ: 0.7; CYP2C9 inh: 64.4*; CYP2C19 inhib: 32.0; PostGolgi ctrl: 31.8*; PostGolgi yeast: 11.6; CYP2C9 act: 0.4

How did CC(C)CC(=O)Nc1ccc(C(=O)COc2ccc(-c3nnco3)cc2)cc1 do in these assays?
CYP2C19 activ: 0.3; CYP2C9 inh: 92.8*; CYP2C19 inhib: 71.8*; PostGolgi ctrl: 8.2; PostGolgi yeast: 5.3; CYP2C9 act: 0.1

What do the screens show for `COc1ccc(-c2nc(-c3cccs3)c(-c3cccs3)[nH]2)cc1O`?
CYP2C19 activ: 0.1; CYP2C9 inh: 96.1*; CYP2C19 inhib: 87.5*; PostGolgi ctrl: 30.6*; PostGolgi yeast: -0.8; CYP2C9 act: 0

What do the screens show for `CCn1c(CNC(=O)Cc2ccc(OC)cc2)nnc1SCC(=O)Nc1nccs1`?
CYP2C19 activ: 1; CYP2C9 inh: -8.0; CYP2C19 inhib: 4.2; PostGolgi ctrl: 16.3; PostGolgi yeast: -4.8; CYP2C9 act: 1.1

What do the screens show for `Cc1onc(-c2c(Cl)cccc2Cl)c1C(=O)NC(C)(C)CO`?
CYP2C19 activ: 1.1; CYP2C9 inh: 7.3; CYP2C19 inhib: -13.2; PostGolgi ctrl: -1.1; PostGolgi yeast: 8.4; CYP2C9 act: 0.9

What do the screens show for `Cc1ccc(-c2nc(SCC(N)=O)c(C#N)c3c2CCCC3)cc1`?
CYP2C19 activ: 0.4; CYP2C9 inh: 38.5; CYP2C19 inhib: 64.6*; PostGolgi ctrl: 43.6*; PostGolgi yeast: 6.8; CYP2C9 act: 0.6

Results for CCOC(=O)N1CCC(NC(=O)Cn2cccc2C(=O)c2ccccc2)CC1 ?
CYP2C19 activ: 0.8; CYP2C9 inh: 18.4; CYP2C19 inhib: 23.3; PostGolgi ctrl: 1.0; PostGolgi yeast: 11.3; CYP2C9 act: 0.8

What do the screens show for `O=C(CN1CCN(c2ncccn2)CC1)Nc1ccccc1-n1cccc1`?
CYP2C19 activ: 0.1; CYP2C9 inh: 78.9*; CYP2C19 inhib: 94.9*; PostGolgi ctrl: 5.1; PostGolgi yeast: -2.6; CYP2C9 act: 0.2
